Among the data in PubChem BioAssay (NCI) are growth inhibition values, retold here.

Experiment [1] can be described thus: NCI Yeast Anticancer Drug Screen. Data for the rad50 strain (AID 155).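 Also: 0% = growth of vehicle-only cultures of the same strain.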 Particulars: S. cerevisiae rad50 strain growth inhibition; at 50.0 µM; active compounds read high. Put shortly:
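Relative growth inhibition (compound vs vehicle) was measured in yeast with a defined repair-gene alteration.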

A short description of experiment [2]: NCI Yeast Anticancer Drug Screen. Data for the mec2-1 strain (AID 157). Particulars: S. cerevisiae mec2-1 strain, at 50.0 µM, active compounds read high. A digest of the protocol: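 Vehicle-treated cultures served as reference for growth inhibition of compound-exposed mec2-1 yeast.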
A short description of experiment [3]: NCI Yeast Anticancer Drug Screen. Data for the sgs1 mgt1 strain (AID 161).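 Also: 0% = growth of cultures given vehicle only.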 Particulars: S. cerevisiae sgs1 mgt1 strain, at 50.0 µM, active compounds read high. A digest of the protocol:
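Read-out: growth inhibition vs vehicle controls. Cells: mutant yeast strain deficient in DNA damage repair.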

A short description of experiment [4]: NCI Yeast Anticancer Drug Screen. Data for the cln2 rad14 strain (AID 165).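 Also: 0% = growth equal to vehicle treated cultures.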 Particulars: S. cerevisiae cln2 rad14 strain, at 50.0 µM, active compounds read high. A digest of the protocol:
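Each compound was tested on cln2 rad14 yeast. Inhibition of growth was calculated against vehicle-exposed controls.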

Experiment [5] in a line: NCI Yeast Anticancer Drug Screen. Data for the bub3 strain (AID 167). Particulars: S. cerevisiae bub3 mutant strain, at 50.0 µM, active compounds read high. Put shortly:
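Screening used yeast with an engineered genetic alteration affecting cell cycle control. Compound-exposed cultures were compared with vehicle cultures, and reduced growth was taken as inhibition.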

A short description of experiment [6]: NCI Yeast Anticancer Drug Screen. Data for the mlh1 rad18 strain (AID 175). The conditions noted are these: S. cerevisiae mlh1 rad18 strain growth inhibition; at 50.0 µM; active compounds read high. A digest of the protocol:
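Vehicle-treated cultures served as the reference for growth inhibition in a yeast strain carrying DNA damage repair alterations exposed to each compound.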

About 79,000 compounds went through this panel and 15% of them were active in at least one assay; those are over-represented in the sample as a whole. A number with no mark means an inactive call. Calls of active or inactive are those of the source. Rule as the data show it: active = growth inhibition above about 70%; inactive = the rest.

On to `CN(CCCCl)Cc1ccccc1`, for which the growth inhibition in experiment [1] is 1.85%; in experiment [2], -26.8%; in experiment [3], -24.7%; in experiment [4], 1.35%; in experiment [5], -14.3%; in experiment [6], -7.55%.

Turning to `CC(C)(C)NC(=O)Oc1ccc(-c2ccccc2)cc1Cl`, the growth inhibition in experiment [1] is 98.8% (active); in experiment [2] it was 99.5% (active); in experiment [3], 99.2% (active); in experiment [4], 98.3% (active); in experiment [5] it was 99.3% (active); in experiment [6], 99.3% (active).

For the compound `COc1cc([N+](=O)[O-])c(OC)cc1Nc1ccccc1C(=O)O`, the growth inhibition in experiment [1] was 13.1%; in experiment [2], -12.8%; in experiment [3] it was 22.1%; in experiment [4], 18.2%; in experiment [5] it was 29.4%; in experiment [6], 16%.

As for `c1ccc(Cn2nnc(-c3ccccc3)n2)cc1`, the growth inhibition was 19.3% in experiment [1]; 8.45% in experiment [2]; 5.3% in experiment [3]; -10.3% in experiment [4]; 32.9% in experiment [5]; 18.4% in experiment [6].

As to `CC(C)(CN)C(=O)O`, the growth inhibition is -3.2% in experiment [1]; -6.95% in experiment [2]; -11.6% in experiment [3]; -17.1% in experiment [4]; -0.3% in experiment [5]; 9.75% in experiment [6].

Regarding `Cc1nc2ccccc2nc1CC(=N)c1ccccc1`, the growth inhibition in experiment [1] is 24.2%; in experiment [2] it was 15.8%; in experiment [3] it was -5.85%; in experiment [4], 5.1%; in experiment [5], 35.7%; in experiment [6], 17.8%.

Turning to `CC/C(C)=N/NC(=O)c1ccc([N+](=O)[O-])cc1`, the growth inhibition in experiment [1] is 22.7%; in experiment [2], 12%; in experiment [3], 20.8%; in experiment [4], 8.6%; in experiment [5], 0.95%; in experiment [6], 16.6%.

In the case of `COc1ccc(Nc2nc3ccccc3nc2-c2cccs2)cc1`, the growth inhibition in experiment [1] was 5.2%; in experiment [2] it was -3.8%; in experiment [3], 23.5%; in experiment [4] it was -1.45%; in experiment [5], 14.3%; in experiment [6] it was 17.3%.

Regarding `O=C(CCC(O)c1ccccc1)c1ccccc1` (stereo unspecified), the growth inhibition in experiment [1] was -13.6%; in experiment [2], -12.3%; in experiment [3], -9.3%; in experiment [4], -10.9%; in experiment [5] it was 0%; in experiment [6], 2.35%.

Regarding `NC1=NS(=O)(=O)Nc2nc(-c3ccccc3)c(-c3ccccc3)nc21`, the growth inhibition in experiment [1] is -24.6%; in experiment [2], -10.2%; in experiment [3], 12.5%; in experiment [4], -0.85%; in experiment [5] it was 2.6%; in experiment [6], 7.3%.

On to `CN(CCC(=O)O)S(=O)(=O)c1ccccc1`, for which the growth inhibition is -13.1% in experiment [1]; -17.2% in experiment [2]; -10.6% in experiment [3]; -9.1% in experiment [4]; -46.4% in experiment [5]; -3.8% in experiment [6].

In the case of `O=C(OCc1ccccc1C1CSCSC1)c1cc(C(=O)OCc2ccccc2C2CSCSC2)c(C(=O)OCc2ccccc2C2CSCSC2)cc1C(=O)OCc1ccccc1C1CSCSC1`, the growth inhibition was 5.3% in experiment [1]; -17.7% in experiment [2]; -10.6% in experiment [3]; 1.65% in experiment [4]; 6.1% in experiment [5]; -8.8% in experiment [6].

As to `O=C(CNC(=O)OCc1ccccc1)NCCNCCNC(=O)CNC(=O)OCc1ccccc1`, the growth inhibition is -26.9% in experiment [1]; 6.7% in experiment [2]; -5.65% in experiment [3]; 36.2% in experiment [4]; 8.45% in experiment [5]; -0.4% in experiment [6].

As for `N#CC(C(=O)C(=O)Nc1cccc(Cl)c1)c1ccccc1` (stereo unspecified), the growth inhibition is -4.55% in experiment [1]; -6.9% in experiment [2]; -19% in experiment [3]; -89.1% in experiment [4]; -11.8% in experiment [5]; -4.2% in experiment [6].

As to `CCOC(=O)c1ccc(N=C(N)N)cc1`, the growth inhibition in experiment [1] was 23%; in experiment [2] it was 9.85%; in experiment [3], 19.8%; in experiment [4], 11%; in experiment [5], 17.2%; in experiment [6], 19.6%.

For `C/C(=N\NC(=O)CC(=O)Nc1ccccc1Cl)c1cc2cc(N=Nc3ccccc3Cl)ccc2oc1=O`, the growth inhibition was -17.1% in experiment [1]; 0.7% in experiment [2]; 13.9% in experiment [3]; 4.4% in experiment [4]; -4.05% in experiment [5]; -13.6% in experiment [6].

Regarding `C1CCN(SN2CCCCC2)CC1`, the growth inhibition in experiment [1] was -4.4%; in experiment [2], -15.7%; in experiment [3] it was -3.6%; in experiment [4], -13.2%; in experiment [5], 4.75%; in experiment [6] it was 5.7%.

In the case of `Clc1ccc(Cl)c(Nc2ccnc(SCc3ccccc3)n2)c1`, the growth inhibition in experiment [1] was 42.1%; in experiment [2] it was 25.9%; in experiment [3], -27.5%; in experiment [4], 14.4%; in experiment [5], -7%; in experiment [6], 24.9%.

Turning to `CC1(C2(C)Nc3ccccc3O2)Nc2ccccc2O1` (stereo unspecified), the growth inhibition in experiment [1] was 10.2%; in experiment [2] it was 8.35%; in experiment [3] it was 9.95%; in experiment [4] it was -36.8%; in experiment [5] it was 3.65%; in experiment [6] it was 9.05%.

Regarding `C#CCOC(=O)[C@@H](C)c1ccc2cc(OC)ccc2c1`, the growth inhibition in experiment [1] is 11.2%; in experiment [2] it was 4.25%; in experiment [3], 52.3%; in experiment [4] it was 17.4%; in experiment [5], 36.6%; in experiment [6], 43%.

On to `CC1C/C=C2\CSC(NC(=O)/C3=C\N(C/C=C/C=C/C(O)CC(O)CC(=O)N3)C2=O)C(=O)O1` (stereo unspecified), for which the growth inhibition is 13.7% in experiment [1]; 11.7% in experiment [2]; 22.2% in experiment [3]; 19% in experiment [4]; 17.5% in experiment [5]; 18.2% in experiment [6].
